Data from PubChem BioAssay (Tox21).
Inconclusive results are not listed. Active and inactive are the calls of the source. Unless noted, the call rests on the fitted dose curve; in most records, active means well fitted cell-killing curve with a large enough effect in the repeat runs; inconclusive means weak or mixed curves, or effect the other way; inactive means flat fitted curve, though single readings scatter.

system: not listed separately; assay: qHTS assay to identify small molecule that activate the aryl hydrocarbon receptor (AhR) signaling pathway - cell viability counter screen (AID 743086); conditions: HepG2-AhR-luc viability, CellTiter-Fluor, 24 h; series mostly up to 70.3 µM; viability change, negative = cytotoxic: at the top concentration;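 further: HepG2 liver cells carrying the AhR DRE luciferase reporter; nearly all actives have a fitted effect of over 45% in size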
Procedure, shortened: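 HepG2-AhR-luc (HG2L7.5c1) cells, 4000/well, were preincubated 5 h at 37C, exposed to compound in qHTS format for 24 hr at 37C, then given CellTiter-Fluor for 30 min; viability was read as fluorescence in the reporter wells.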
On the % scale 0 is the no-effect control and ±100 the full control effect.

Structure (SMILES)	viability change, negative = cytotoxic	Potency
Cc1cnc(C)c(C)n1	3.59% [at 95 µM] (inactive)	–
CC(C)(C)C(=O)O	11.9% [at 95 µM] (inactive)	–
CCCCC(=O)O[C@]1(C(=O)CO)CC[C@H]2[C@@H]3CCC4=CC(=O)CC[C@]4(C)[C@H]3[C@@H](O)C[C@@]21C	-2.4% (inactive)	–
COC(=O)Nc1nc2ccc(C(=O)c3cccs3)cc2[nH]1	4.51% (inactive)	–
CC(C)c1nnc2ccc(-c3ocnc3-c3cc(F)ccc3F)cn12	3.61% (inactive)	–
C[N+]1(C)CCC(=C(c2ccccc2)c2ccccc2)CC1	14.7% [at 32.5 µM] (inactive)	–
CC(=O)[C@H]1CC[C@H]2[C@@H]3C[C@H](C)C4=CC(=O)CC[C@]4(C)[C@H]3[C@@H](O)C[C@]12C	-2.95% [at 32.5 µM] (inactive)	–
C=CC(=C)CCCC(C)(C)OC(C)=O	-0.693% (inactive)	–
Fc1c(F)c(F)c(Br)c(F)c1F	-2.03% (inactive)	–
Nc1nc(Cl)nc2c1ncn2[C@@H]1O[C@H](CO)[C@@H](O)[C@@H]1F	-0.588% (inactive)	–
CCOC(=O)[C@@H](C)Oc1ccc(Oc2nc3ccc(Cl)cc3o2)cc1	-5.32% (inactive)	–
CN(C)C(=O)Nc1ccc(Oc2ccc(Cl)cc2)cc1	-20.2% (inactive)	–
CCCCC(CC)CNCC(CC)CCCC (stereo not drawn)	4.44% (inactive)	–
C[Si]1(C)O[Si](C)(C)O[Si](C)(C)O1	-2.18% (inactive)	–
Cc1oc(C)c(C(=O)Nc2ccccc2)c1C	-4.07% (inactive)	–
COCc1c(C(C)C)nc(C(C)C)c(/C=C/[C@@H](O)C[C@@H](O)CC(=O)O)c1-c1ccc(F)cc1	4.42% (inactive)	–
CCC(C)=O	-14.9% (inactive)	–
CC1CC(O)CC(C)(C)C1 (stereo not drawn)	–	inactive
CC1C2CC(CC2C2CCCC(O)C2)C1(C)C (stereo not drawn)	6.84% (inactive)	–
CCCCCCCCSCCO	7.74% (inactive)	–

target: Peroxisome proliferator-activated receptor gamma (Homo sapiens) (UniProt P37231); assay: qHTS assay to identify small molecule agonists of the peroxisome proliferator-activated receptor gamma (PPARg) signaling pathway (AID 743094; active means well fitted activation curve with a large enough effect in the signal ratio in the repeat runs, not every such curve was filed as active; the % refers to the signal ratio); conditions: HEK293H PPARg-UAS-bla, beta-lactamase FRET ratio, 17 h; series mostly up to 57 µM; activation: at the top concentration
Procedure, shortened: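 Fluorescence-based beta-lactamase readout in HEK293H PPARg UAS-bla cells after 17 h compound exposure (37C) and 1 h B/G FRET substrate incubation at room temperature.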

Peroxisome proliferator-activated receptor gamma (Homo sapiens), sequence (P37231 whole entry, looked up): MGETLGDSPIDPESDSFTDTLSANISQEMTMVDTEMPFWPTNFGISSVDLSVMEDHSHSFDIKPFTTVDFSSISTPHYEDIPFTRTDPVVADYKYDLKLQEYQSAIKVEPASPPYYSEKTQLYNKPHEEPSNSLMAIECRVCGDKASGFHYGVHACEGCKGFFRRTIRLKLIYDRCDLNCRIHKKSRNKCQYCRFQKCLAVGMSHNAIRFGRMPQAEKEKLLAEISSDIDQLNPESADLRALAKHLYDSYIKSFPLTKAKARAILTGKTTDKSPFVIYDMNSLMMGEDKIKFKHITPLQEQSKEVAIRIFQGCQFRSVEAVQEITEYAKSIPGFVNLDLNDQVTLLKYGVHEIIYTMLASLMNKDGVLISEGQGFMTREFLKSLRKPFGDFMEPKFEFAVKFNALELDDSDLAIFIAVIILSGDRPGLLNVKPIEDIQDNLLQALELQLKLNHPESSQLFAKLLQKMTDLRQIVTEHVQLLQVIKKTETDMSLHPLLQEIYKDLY

Structure (SMILES)	activation	Potency
NCC1CCCC(CN)C1 (stereo not drawn)	5.36% (inactive)	–
c1cnc2c(n1)CCCC2	7.43% (inactive)	–
Nc1nccs1	–	inactive
CC(=N\O)/C(C)=N/O	-3.49% (inactive)	–
CC(C)CCCCCOC(=O)CCCCC(=O)OCCCCCC(C)C	8.03% (inactive)	–
CO[C@H]1O[C@H](CO)[C@@H](O)[C@H](O)[C@H]1O	5.45% (inactive)	–
O=C(CCCCCCCCC#CI)Oc1ccccc1	-11.1% (inactive)	–
CCCCN(CCCC)CCCOC(=O)c1ccc(N)cc1	-1.28% [at 26.2 µM] (inactive)	–
CC1=CC(=O)CC(C)(C)C1(O)/C=C/C(C)=C\C(=O)O (stereo not drawn)	-0.0766% (inactive)	–
CCCC(=O)O[C@]1(C(=O)COC(=O)CC)CC[C@H]2[C@@H]3CCC4=CC(=O)CC[C@]4(C)[C@H]3[C@@H](O)C[C@@]21C	0.137% (inactive)	–
Cc1ccccc1N1C(=O)c2cc(S(N)(=O)=O)c(Cl)cc2NC1C (stereo not drawn)	–	inactive
Cc1cnc(C)c(C)n1	-0.548% [at 78.9 µM] (inactive)	–
CC(C)(C)C(=O)O	5.05% [at 78.9 µM] (inactive)	–
CC(C)c1nnc2ccc(-c3ocnc3-c3cc(F)ccc3F)cn12	-9.45% (inactive)	–
CC(=O)[C@H]1CC[C@H]2[C@@H]3C[C@H](C)C4=CC(=O)CC[C@]4(C)[C@H]3[C@@H](O)C[C@]12C	0.653% [at 26.2 µM] (inactive)	–
C=CC(=C)CCCC(C)(C)OC(C)=O	-5.16% (inactive)	–
Fc1c(F)c(F)c(Br)c(F)c1F	0.0067% (inactive)	–
CCOC(=O)[C@@H](C)Oc1ccc(Oc2nc3ccc(Cl)cc3o2)cc1	-2.52% (inactive)	–
CN(C)C(=O)Nc1ccc(Oc2ccc(Cl)cc2)cc1	-5.26% (inactive)	–
C[Si]1(C)O[Si](C)(C)O[Si](C)(C)O1	-9.51% (inactive)	–
CCC(C)=O	0.741% (inactive)	–
CC1CC(O)CC(C)(C)C1 (stereo not drawn)	–	inactive
CCCCCCCCSCCO	-4.22% (inactive)	–
